C diff HTS: blocks growth of Clostridium difficile; 0.25% of 86,000 active; growth activity, negative = inhibition, % at 16 µg/mL (by protocol); Clostridium difficile clinical isolate growth, OD600, 24 h; hits give low values; AID 1259249;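 active means mean growth activity at or below -80% and every replicate also at or below -80%; inconclusive means mean at or below -80% but some replicate above -80%; inactive means mean growth activity above -80%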;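 further: 0% = DMSO wells and -100% = levofloxacin 16 µg/mL wells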
T cruzi growth: blocks T. cruzi growth in NIH3T3 culture; T. cruzi beta-gal in NIH3T3, GalScreen luminescence, 90 h; inhibition, % at 8.34 µM; 5.9% of 77,000 active;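 active means mean inhibition above about 93%, with at least 55% of replicates each passing it, limit read from the data, passing the limit was not always enough; inconclusive means only one of those two conditions holds; inactive means neither condition holds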
Pf Dd2 growth: inhibitors of Plasmodium falciparum Dd2 growth. 2.3% of 94,000 active. activity change, % at 10 µM. P. falciparum Dd2 growth, SYBR Green, 72 h; hits give low values. AID 1159554; in the data active means activity change below about -80%; inconclusive means no clear call, values can overlap the other calls
Starred values were filed as active, the others as inactive; ? = inconclusive; . = no result shown; ! = repeats disagree. Compounds with a hit are over-represented: about 6.7% of the library has one in this group of screens.

SMILES	C diff HTS	T cruzi growth	Pf Dd2 growth
Cc1ccc(S(=O)(=O)N2C[C@@H]3N[C@H](C2)[C@@H]3c2ccc(-c3cccc(C)c3)cc2)cc1	1.3	.	-63.3
CN(C)C(=O)C[C@H]1CC[C@H]2[C@@H](COc3ccc(NS(=O)(=O)c4cccc(F)c4)cc3C(=O)N2C)O1	6.2	-28.2	-0.3
CC(C)NC(=O)N(C)C[C@@H]1Oc2c(NS(=O)(=O)c3cn(C)cn3)cccc2C(=O)N([C@H](C)CO)C[C@@H]1C	-4.1	54.3	17.0
C[C@@H]1CN([C@H](C)CO)C(=O)c2cc(NC(=O)Nc3ccc(F)cc3)ccc2O[C@@H](C)CCCCO[C@H]1CN(C)S(=O)(=O)c1ccc(Cl)cc1	-7.3	87.9	-72.9
O=C(C[C@H]1CC[C@H]2[C@@H](COC[C@H](O)CN2C(=O)Nc2ccccc2)O1)NCCCN1CCOCC1	.	23.8	-0.1
COc1ccc2c3c(n(C)c2c1)[C@@H](CO)NCC31CCN(C(=O)CC2CC2)CC1	.	.	23.8
COc1ccc2c3c(n(C)c2c1)[C@@H](CO)N(C(=O)Nc1ccc(F)cc1)CC31CCN(Cc2ccccn2)CC1	-1.5	.	-87.6*
O=C(Cc1ccncc1)N1CC[C@@H]2[C@@H](CO)Nc3ccc(-c4cccc(F)c4)cc3[C@@H]21	1.1	.	-92.0*
Fc1cccc(-c2ccc(C3[C@@H]4CN(Cc5cncnc5)C[C@H]3N4)cc2)c1 (stereo partly drawn)	2.6	.	-86.2*!
C/C=C/c1ccc2c(c1)O[C@H](CN(C)C(=O)Nc1ccc(F)cc1)[C@H](C)CN([C@@H](C)CO)S2(=O)=O	5.6	77.2	-1.6
C[C@@H]1CN([C@@H](C)CO)C(=O)c2cc(NS(=O)(=O)c3ccccc3)ccc2O[C@@H](C)CCCCO[C@@H]1CN(C)S(=O)(=O)c1cn(C)cn1	-1.3	9.7	-2.7
COc1ccc(C#Cc2ccc3c(c2)[C@@H]2[C@@H](CCN2C(=O)C2CCC2)[C@@H](CO)N3)cc1	30.5	.	-74.9
COc1ccc(S(=O)(=O)N2CC[C@@H]3[C@@H](CO)Nc4ccc(-c5ccc(C#N)cc5)cc4[C@@H]32)cc1	6.0	60.2	-81.2*
CNC(=O)C[C@H]1CC[C@H]2[C@@H](COc3ccc(NC(=O)Nc4ccc(C)cc4)cc3C(=O)N2C)O1	22.1	20.4	-0.8
COc1ccc2c3c(n(C)c2c1)[C@@H](CO)N(C(=O)Nc1ccc(F)cc1)CC31CCN(S(=O)(=O)c2cccs2)CC1	-1.5	.	-65.7
CCC(=O)N(C)C[C@@H]1Oc2cc(C#Cc3ccccc3)ccc2S(=O)(=O)N([C@H](C)CO)C[C@@H]1C	-6.9	.	-72.0
CCC(=O)Nc1ccc2c(c1)C(=O)N(C)[C@@H]1CC[C@H](CC(=O)NCCc3ccccc3)O[C@H]1CO2	10.4	-22.4	0.1
COc1ccc(-c2ccccc2[C@H]2[C@@H](C#N)N(C(=O)C3CCCC3)[C@H]2CO)cc1	-2.9	.	-98.5*
COc1ccccc1S(=O)(=O)N(C)C[C@H]1Oc2ncc(Br)cc2C(=O)N([C@@H](C)CO)C[C@H]1C	-4.5	.	43.1
Cc1ccc(S(=O)(=O)N(C)C[C@H]2Oc3cc(C#Cc4ccncc4)ccc3S(=O)(=O)N([C@@H](C)CO)C[C@H]2C)cc1	-2.2	70.9	-82.4*
C[C@@H]1CN([C@H](C)CO)C(=O)c2cc(NC(=O)Nc3ccccc3)ccc2O[C@@H](C)CCCCO[C@H]1CN(C)Cc1ccc2c(c1)OCO2	26.3	62.1	-81.6*
O=C(Nc1ccc(Cl)cc1)N[C@H]1CC[C@@H](CCn2cc(Cc3ccccc3)nn2)O[C@H]1CO	4.2	-65.1	16.9
CN1CCN(C(=O)C[C@H]2CC[C@@H]3[C@@H](COc4ccc(NC(=O)C5CCC5)cc4C(=O)N3C)O2)CC1	5.3	.	28.3
CCC(=O)N(C)C[C@H]1Oc2cc(-c3cccc(F)c3)ccc2S(=O)(=O)N([C@@H](C)CO)C[C@@H]1C	-12.0	68.9	-5.1
CCCN(C)C[C@H]1OCCCC[C@H](C)Oc2ccc(NS(=O)(=O)c3ccc(C)cc3)cc2C(=O)N([C@H](C)CO)C[C@H]1C	8.2	80.9	-85.9*
SMILES	C diff HTS	T cruzi growth	Pf Dd2 growth
CCN1[C@@H]2Cn3c(ccc(C4=CCCCC4)c3=O)[C@H]1[C@@H](C(=O)NC1Cc3ccccc3C1)[C@@H]2CO	0.6	.	15.6
O=C(C[C@H]1CC[C@H](NC(=O)CC2CC2)[C@@H](CO)O1)NCc1ccccc1	-0.5	.	11.8
C[C@@H]1CN([C@@H](C)CO)C(=O)c2c(c3ccccc3n2C)-c2ccccc2CO[C@@H]1CN(C)C(=O)Nc1cccc(Cl)c1Cl	54.0	.	-92.4*
CO[C@@H]1CN(C)C(=O)c2cc(NC(=O)c3ccc(F)cc3)ccc2OC[C@@H](C)NC[C@@H]1C	-5.3	-3.4	9.9
C[C@@H]1CCCCO[C@@H](CN(C)C(=O)Nc2ccccc2)[C@@H](C)CN([C@@H](C)CO)C(=O)c2cc(NC(=O)Nc3ccc(C(F)(F)F)cc3)ccc2O1	-6.9	.	?
COc1ccc2c3c([nH]c2c1)[C@@H](CO)N(C(=O)Cc1ccccc1)CC31CCN(C(=O)Cc2ccccc2)CC1	24.9	.	-87.0*
CN1c2ccc(-c3ccccc3)cc2[C@H]2[C@H](CCN2S(=O)(=O)c2ccccc2F)[C@@H]1CO	4.1	-10.0	-7.4
Cc1cccc(-c2ccc([C@H]3[C@@H](CO)N4CCCCN(C(=O)NC(C)C)C[C@@H]34)cc2)c1	-20.0	91.5	0.7
COc1ccc(NC(=O)Nc2ccc3c(c2)C(=O)N([C@@H](C)CO)C[C@@H](C)[C@@H](CN(C)S(=O)(=O)c2ccc(F)cc2)OCCCC[C@H](C)O3)cc1	9.8	36.6	-26.9
Cc1ccccc1-c1ccc(C2[C@@H]3CN(Cc4ccc5c(c4)OCO5)C[C@H]2N3)cc1 (stereo partly drawn)	-94.4*	.	-6.6
CCC(=O)Nc1ccc2c(c1)OC[C@H](C)N(Cc1ccccc1OC)C[C@H](C)[C@@H](OC)CN(C)C2=O	1.0	.	4.6
COc1ccc2c3c(n(C)c2c1)[C@@H](CO)N(C(=O)Nc1ccc(F)cc1)CC31CCN(C(=O)c2ccccc2F)CC1	-12.6	.	-84.5*
C[C@@H]1CCCCO[C@@H](CN(C)CC2CCCCC2)[C@H](C)CN([C@@H](C)CO)C(=O)c2cc(NC(=O)CCCCCC(=O)Nc3ccccc3N)ccc2O1	-1.9	67.2	-81.1*
C[C@@H]1CN([C@H](C)CO)C(=O)Cc2cc(NC(=O)Cc3ccccc3)ccc2O[C@H]1CN(C)S(=O)(=O)c1ccc(F)cc1	7.7	-4.4	-7.1
CN1CCCCN2[C@H](CO)[C@@H](c3ccc(C#Cc4ccccc4F)cc3)[C@@H]2C1	-0.1	81.6	-33.6
COc1ccc2c3c([nH]c2c1)[C@@H](CO)NCC31CCN(C(=O)C2CCOCC2)CC1	3.5	.	-82.1*
CC(C)NC(=O)N1CC2(C1)[C@@H](c1ccccc1)[C@H](CO)N2C(=O)C1CC1	4.9	.	26.6
CNC[C@@H]1Oc2ccc(NS(=O)(=O)c3c(C)noc3C)cc2CC(=O)N([C@@H](C)CO)C[C@H]1C	-3.4	3.7	28.4
